Screen size: about 140,000 compounds; about 2,100 (1.5%) were called active.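 Rule for the calls: active = viability at or under a set limit, the compound median less 4 SD (cut at about 6% in these data); inactive = the rest.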 Only a selection was taken, and actives are over-represented in it overall.
assay: primary screen for suppressors of beta-catenin knockout HCT116 cell growth, colon tumor, human (AID 818); conditions: CellTiter-Glo, 60 h, at 10 µM, hits give low values;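 note: 0% = Hyamine 1622 control at 20 µM and 100% = untreated cell control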

SMILES | viability
CCOc1ccc(NC(=O)CN2CCN(CC(=O)Nc3ccc(OC)cc3)CC2)cc1 | 85.4% (inactive)
COc1ccc(Nc2cc(C)nc(-n3nc(C)cc3C)n2)cc1 | 15.2% (inactive)
O=C(CN1CCN(c2ccc(O)cc2)CC1)NC1CCCc2ccccc21 (stereo not drawn) | 74% (inactive)
COc1ccc(C2COC(=O)C2=N)c(NC(=O)c2ccccc2)c1 (stereo not drawn) | 79.1% (inactive)
COc1ccccc1-n1nnnc1S(=O)(=O)Cc1ccc(Cl)cc1 | 2.91% (active)
S=C(NCc1ccc(Cl)cc1)NC1CCCCC1 | 66% (inactive)
O=C(c1ccc(CSc2ccccc2)cc1)N1CCCCCC1 | 65.2% (inactive)
O=C(Nc1ccccc1F)c1ccccc1-c1ccc(C(F)(F)F)cc1 | 77.4% (inactive)
Fc1ccc2c(c1)C(c1cccnc1)=NNC(c1cccs1)=N2 | 40.4% (inactive)
COc1ccc(CC(=O)N/N=C(\C)c2ccccn2)cc1 | 3.98% (active)
O=C1OC(c2ccc(Cl)cc2)=N/C1=C\c1cccnc1 | 95.6% (inactive)
S=C(Nc1cccc(Cl)c1)Nc1ccc2cn[nH]c2c1 | 77.5% (inactive)
CC(C)CC[n+]1ccn(C2=C([O-])c3ccccc3C(=O)/C2=N\S(=O)(=O)c2ccccc2)c1 | 2.01% (active)
CC1Cc2ccccc2N1C(=O)CSc1nnc(-c2ccc(S(=O)(=O)N3CCCC3)cc2)n1C (stereo not drawn) | 81% (inactive)
O=C(CCCN1C(=O)/C(=C/c2ccco2)SC1=S)Nc1ccccc1 | 25.7% (inactive)
Cc1c(/C=N/N2C(=O)C3C4C=CC(C4)C3C2=O)c2ccccc2n1C (stereo not drawn) | 90.7% (inactive)
COc1cccc2cc(C(=O)N(C)C)c(=O)oc12 | 1.59% (active)
CCOc1cc(N2CCOCC2)c(OCC)cc1NC(=O)COc1cccc2cccnc12 | 4.29% (active)
Cc1ccc2c(CC(=O)NCc3cccs3)coc2c1 | 102% (inactive)
Cn1ncc2c(NNC(=O)Cc3cccc4ccccc34)ncnc21 | 86.8% (inactive)
CN(C)c1ccc(/C=N/NC(=O)c2ccc(Cn3cc(Br)cn3)o2)cc1 | 103% (inactive)

SMILES | viability
O=C(NCc1ccc2c(c1)OCO2)c1ccc2c(c1)C(=O)N(CC1CCCO1)C2=O (stereo not drawn) | 1.74% (active)
O=C(O)c1cnn2c(C(F)(F)F)cc(-c3ccccc3)nc12 | 96.5% (inactive)
O=C(Nc1cc(N2CCOCC2)ncn1)NC1(C(F)(F)F)Oc2ccc(Cl)cc2O1 (stereo not drawn) | 76.8% (inactive)
Cc1ccnc(NS(=O)(=O)c2ccc(NC(=O)c3ccc(S(=O)(=O)N4CCOCC4)cc3)cc2)n1 | 97% (inactive)
CCCCN(CC)C(=O)c1ccccc1Oc1ccccc1 | 85.8% (inactive)
COc1cc(/C=N\NC(=O)CNC(=O)c2cccc([N+](=O)[O-])c2)ccc1O | 79% (inactive)
CC(C)C(=O)Nc1cccc(NC(=O)c2ccc([N+](=O)[O-])cc2Cl)c1 | 96% (inactive)
COC(=O)CN1C(C)=Nc2ccc(Br)cc2C1c1ccccc1 (stereo not drawn) | 0.76% (active)
CCCNC(=O)OC[C@H]1O[C@H](CCO/N=C/[C@@H](NS(=O)(=O)c2ccc(C)cc2)[C@H](C)/C=C/CC(=O)OC)C=C[C@@H]1Oc1ccc(OC)cc1 | 0.62% (active)
Cc1ccc(SCCC(=O)NC(C(C)C)C(C)C)cc1 | 89.2% (inactive)
COCCn1c(SCC(=O)Nc2ccc3c(c2)CCC3)nc2ccccc2c1=O | 81.5% (inactive)
C/C(=N/NC(=O)CSc1ccccn1)c1ccc([N+](=O)[O-])cc1 | 94.1% (inactive)
Cc1ccc(/C=N\n2c(-c3ccccc3)n[nH]c2=S)s1 | 94.7% (inactive)
CCCCc1nc(NCc2ccccc2)c(C#N)c2c1CCCC2 | 81% (inactive)
CC(C)(C)c1nnc(N/N=C/c2ccc(O)cc2)n(N)c1=O | 90.8% (inactive)
CCCn1c(=O)c2c(C(F)(F)F)cc(-c3cccs3)nc2n(CCC)c1=O | 90% (inactive)
N#Cc1c(N)n(CCOC(=O)c2ccc(Cl)cc2)c2nc3ccccc3nc12 | 84.2% (inactive)
CCCOc1ccc(C(=O)C(CCC(CNCC)C(=O)c2ccc(OCCC)cc2)CNCC)cc1 (stereo not drawn) | 0.87% (active)
CN(C)CCCn1c(N)c(C#N)c2nc(C#N)c(C#N)nc21 | 5.78% (active)
CC(C)[C@H](NC(=O)c1ccc(F)cc1)C(=O)OCC(=O)NC(=O)c1cccn1C | 93.5% (inactive)
CCc1ccc(NC(=O)C(C)OC(=O)/C=C/c2cccc([N+](=O)[O-])c2)cc1 (stereo not drawn) | 90.3% (inactive)

SMILES | viability
OCCCN1c2ccccc2Nc2nnc(-c3ccccc3)cc21 | 46.3% (inactive)
O=C(NCCCO)/C(=C\C=C\c1ccccc1)NC(=O)c1ccccc1Cl | 94% (inactive)
COc1cccc(/C=N\NC(=O)C2=NNC(=O)C2C)c1O (stereo not drawn) | 45.9% (inactive)
CC(CC(=O)Nc1cc(C(F)(F)F)ccc1Cl)c1ccccc1 (stereo not drawn) | 61.2% (inactive)
O=C(CN1C(=O)C2C3CCC(C3)C2C1=O)Oc1ccc2ccccc2c1 (stereo not drawn) | 85.5% (inactive)
Cc1noc(COc2ccccc2OCC(O)CNC(C)(C)C)n1 (stereo not drawn) | 98.6% (inactive)
O=[N+]([O-])c1ccc(N/N=C2/CCCCC2c2ccccn2)c([N+](=O)[O-])c1 (stereo not drawn) | 79.6% (inactive)
Cc1sc2nc(CC(N)=O)[nH]c(=O)c2c1-c1ccccc1 | 90.4% (inactive)
O=C(Nc1ccc2c(c1)OCCO2)c1ccncc1 | 100% (inactive)
CSc1nc(-c2ccccc2)nc(C(Cl)Cl)n1 | 3.63% (active)
COc1ccc(CC(=O)Nc2ccc(-c3nnc(-c4ccc(C)cc4)o3)cc2)cc1 | 5.04% (active)
Cc1ccc(C(=O)NC(C)c2ccccc2)cc1Br (stereo not drawn) | 83.5% (inactive)
O=C(NCCOCc1ccc(Cl)cc1)c1ncn[nH]1 | 93% (inactive)
CCc1ccc(-c2nn(-c3ccccc3)cc2CSC(=N)N)cc1 | 1.57% (active)
Cc1nc(Cl)c2oc3ccccc3c2n1 | 2.84% (active)
CN1CCN(CCCNC(=O)c2cc3c(=O)oc4ccccc4c3s2)CC1 | 92% (inactive)
Cc1cccc(N2C(=O)SC(SC(=Nc3ccccc3)Nc3ccccc3)C2=O)c1 (stereo not drawn) | 82.6% (inactive)
CCCCC(=O)NCc1ccc(F)cc1 | 93.4% (inactive)
COc1ccc(NC(=O)CC2C(=O)OCC3CCCCN32)cc1Cl (stereo not drawn) | 93.4% (inactive)
N#CCSc1nc2ccccc2c(=O)n1-c1ccccc1 | 101% (inactive)
Cc1cccc(NC(=O)c2sc(-c3ccccc3)nc2-c2ccc([N+](=O)[O-])cc2)c1 | 80.5% (inactive)

From PubChem BioAssay AID818 (SRMLSC, 2007)
